# Compound activity deposited in PubChem BioAssay by National Center for Advancing Translational Sciences (NCATS).
# HT1080-NT tox = qHTS for induction of synthetic lethality in tumor cells producing 2HG: qHTS for the HT-1080-NT fibrosarcoma cell line; HT-1080-NT fibrosarcoma viability, CellTiter-Glo ATP luminescence, 48 h; Potency, µM (highest dose often 46.1 µM), for the others: top-dose activity, negative = less viability, actives largely listed as cytotoxic; 360,000 tested, 1.6% active; AID 686970, 2013;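 note: NT is the 2HG producing partner of a matched IDH1 knockdown line; potency is the fitted concentration of half-maximal effect; 0% = DMSO-treated cells and -100% = media-only wells without cells; nearly all actives have a fitted effect of over 55% in size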
#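 A 48-hour cytotoxicity screen used HT-1080-NT cells plated 2 hours before compound delivery. ATP-based CellTiter-Glo luminescence measured viability, normalized to DMSO and no-cell controls.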
# TDP1 cell noCPT = qHTS for Inhibitors of human tyrosyl-DNA phosphodiesterase 1 (TDP1): qHTS in cells in absence of CPT; 420,000 tested, 15% active; Potency, µM (titrated, usually from 46.2 µM), without a hit: at the top dose activity change, negative = growth inhibition, most hits filed as inhibitors; DT40 Tdp1-/- hTDP1 cells, no CPT, ATP luminescence, 48 h; AID 686978, 2013; note: potency is the fitted concentration of half-maximal effect; nearly all actives have a fitted effect of over 55% in size
#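 Readout: luminescence from CellTiter-Glo after 30 min in the dark at RT. Cells: DT40 Tdp1-/- with stable hTDP1, 400/well. Exposure: compounds alone, ≥48 hr, 37 °C.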
# IL-1B inflam inh = qHTS for Inhibitors of Inflammasome Signaling: IL-1-beta AlphaLISA Primary Screen; THP-1 LPS/ATP IL-1B secretion, AlphaLISA, 16 h; stronger effect = lower value; 360,000 tested, 4.7% active; activity change, % at 57.5 µM; in the data active = activity change below about -50%; inconclusive = mostly about -30% to -49%
#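 Secreted IL-1B measured by AlphaLISA bead assay after 16 h compound exposure of THP-1 cells; compounds (final up to 57.5 uM) added 1 h before LPS (250 ng/mL) and ATP (1.25 mM) stimulation; lower signal means less secretion.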
# DT40 TDP1 CPT = qHTS for Inhibitors of human tyrosyl-DNA phosphodiesterase 1 (TDP1): qHTS in cells in presence of CPT; chicken DT40 Tdp1-/-;hTDP1 cells + 20 nM CPT, ATP luminescence, 48 h; Potency, µM (doses to about 46.2 µM), inactives show at the highest dose activity change, negative = growth inhibition, actives largely listed as inhibitors; 420,000 tested, 12% active; note: potency is the fitted concentration of half-maximal effect; nearly all actives have a fitted effect of over 55% in size
#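 Cell growth measured by CellTiter-Glo luminescence after a minimum 48 h, 37 C compound exposure with 20 nM CPT in Tdp1-knockout DT40 cells stably expressing hTDP1, seeded 400/well; qHTS titration format.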
# HT1080 IDH1KD tx = qHTS for induction of synthetic lethality in tumor cells producing 2HG: qHTS for the HT-1080-IDH1KD cell line; HT-1080 IDH1 knockdown viability, ATP luminescence, 48 h; Potency, µM (titrated, usually from 46.1 µM), for inactives: at the top dose activity, negative = toxicity, actives largely listed as cytotoxic; 360,000 tested, 2% active; AID 686971, 2013;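 note: potency is the fitted concentration of half-maximal effect; 0% = DMSO wells and -100% = cell-free medium wells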
#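 % activity derives from luminescence (CellTiter-Glo), normalised to DMSO and no-cell wells. HT-1080-IDH1KD cells, 750/well, had 48 h compound exposure at 37 °C.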
# Starred values were filed as active, the others as inactive; u = inconclusive; x = no result shown. Only some compounds are listed: those with a hit (about 19% of all), similar ones and a draw of the others. Unless noted, calls come from the whole dose curve; as a rule, active = well fitted curve in the direction sought with a large enough effect; inconclusive = small, poorly fitted or top-dose-only effect, or another doubt; inactive = no such curve, though single readings can be large; an effect the other way counts as inactive or inconclusive. Unless noted, % is set by controls: 0 for no effect and ±100 for the full control effect.
SMILES,HT1080-NT tox,TDP1 cell noCPT,IL-1B inflam inh,DT40 TDP1 CPT,HT1080 IDH1KD tx
C[C@]1(O)CCC2C3CC[C@@H]4CC(=O)CC[C@]4(C)C3CC[C@@]21C (some centres undefined),11.1%,u,13.6,18.4µM*,3.5%
COC(=O)C1=C(c2ccc(S(C)(=O)=O)cc2)C[C@@H]2CC[C@H]1N2C(=O)N1CCC(C)CC1,16.3%,u,6.5,u,17.1%
COC(=O)C1=C(c2cccc(C#N)c2)C[C@@H]2CC[C@H]1N2C(=O)N1CCCC1,0.6%,18.4µM*,35.1,u,3.4%
O=c1c2ccccc2cnn1Cc1n[nH]c(=S)n1C1CC2CCC1C2 (centres undefined),-3.7%,18.4µM*,3.7,u,-12.0%
CCN(CC)C(=O)c1ccc(NC(=O)c2cccc(S(=O)(=O)N3CCN(Cc4ccccc4)CC3)c2)cc1,-10.0%,13µM*,u,18.4µM*,-28.0%
COC(=O)C1=C(c2ccc(OC(F)(F)F)cc2)C[C@@H]2CC[C@H]1N2C(=O)N1CCOCC1,-18.2%,1.84µM*,0.0,2.59µM*,2.4%
Oc1ccccc1CN(CCc1ccccc1)Cc1ccccc1,-16.1%,-18.0%,13.9,-24.8%,-14.4%
COC(=O)C1=C(c2cccc(C#N)c2)C[C@@H]2CC[C@H]1N2C(=O)N1CCc2cc(OC)c(OC)cc2C1,9.3%,u,4.4,u,0.9%
O=C(NCCc1ccc(Cl)cc1)C(=O)NCC(c1cccs1)S(=O)(=O)c1cccs1 (centres undefined),x,13µM*,x,u,x
CNC(=O)Oc1c(C)[nH]ccc1=O,-0.7%,-0.1%,-14.9,0.7%,-2.2%
CN(C)[C@@H]1C(=O)C(C(N)=O)=C(O)[C@@]2(O)C(=O)C3=C(O)c4c(O)cccc4[C@@](C)(O)C3[C@H](O)C12 (some centres undefined),-17.2%,18.4µM*,17.6,u,-0.1%
O=C1NCN(c2ccccc2)C12CCN(C(c1ccccc1)c1nnnn1C1CCCC1)CC2 (centres undefined),-0.8%,u,u,u,-8.4%
O=[N+]([O-])c1oc2ccc3ccccc3c2c1CCO,u,0.517µM*,31.8,0.411µM*,u
COc1ccc(-n2nnnc2C(C2CC2)N2CCC3(CC2)C(=O)NCN3c2ccccc2)cc1 (centres undefined),10.2%,u,-17.7,u,0.6%
COc1ccc(C(c2nnnn2-c2c(C)cccc2C)N2CCC3(CC2)C(=O)NCN3c2ccccc2)cc1 (centres undefined),23.1µM*,20.6µM*,-64.5*,14.6µM*,u
CC(C)n1nc(-c2cc3cc(O)ccc3[nH]2)c2c(N)ncnc21,x,0.168µM*,x,0.0944µM*,x
COc1ccc(C(=O)Nc2ccc(S(=O)(=O)N(Cc3ccccc3)c3ccccc3)cc2)cc1,x,5.17µM*,x,13µM*,x
O=C1NC(=O)C(Nc2ccccc2)C(=O)N1,-0.6%,-11.0%,9.7,-2.1%,13.6%
CCCCCCCCCc1ccc(O)cc1,x,-12.3%,x,u,x
Cc1ccc(C(=O)CN2CCOCC2)cc1,x,-0.8%,x,-2.4%,x
COc1c2c(c(CC=C(C)C)c3oc(=O)c(-c4ccc(O)cc4)c(O)c13)OC(C)(C)C=C2,x,-22.5%,x,-4.1%,x
CN1OC[C@@H]2CN[C@H](c3ccc(Br)cc3)C[C@@H]21,5.9%,-17.2%,4.8,-19.8%,-0.7%
CN(C)[C@@H]1C(=O)C(C(N)=O)=C(O)[C@@]2(O)C(=O)C3=C(O)c4c(O)ccc(Cl)c4[C@@](C)(O)C3C[C@@H]12 (some centres undefined),u,23.1µM*,-12.4,u,u
C[C@]12C=CC(=O)C=C1CC[C@@H]1[C@@H]2CC[C@@]2(C)[C@H]1CC[C@]2(C)O,x,18.8µM*,x,u,x
Oc1ccccc1/C=N/[n+]1ccccc1,5.8%,18.4µM*,4.4,20.6µM*,-1.1%
